Only some compounds are listed: those with a hit (about 6.1% of all), similar ones and a draw of the others.
DUSP1 inh = human dual specificity phosphatase 1 inhibition; 0.15% of 65,000 active; P28562; inhibition, %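 (compounds tested at a single concentration somewhere between 10 and 100 µM)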; AID 374; recombinant MKP-1, OMFP hydrolysis fluorescence;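 active = inhibition above about 50%, limit read from the data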;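 also: 0% = DMSO max control wells and 100% = wells with enzyme stopped by NaOH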
Target sequence (P28562 whole entry, looked up): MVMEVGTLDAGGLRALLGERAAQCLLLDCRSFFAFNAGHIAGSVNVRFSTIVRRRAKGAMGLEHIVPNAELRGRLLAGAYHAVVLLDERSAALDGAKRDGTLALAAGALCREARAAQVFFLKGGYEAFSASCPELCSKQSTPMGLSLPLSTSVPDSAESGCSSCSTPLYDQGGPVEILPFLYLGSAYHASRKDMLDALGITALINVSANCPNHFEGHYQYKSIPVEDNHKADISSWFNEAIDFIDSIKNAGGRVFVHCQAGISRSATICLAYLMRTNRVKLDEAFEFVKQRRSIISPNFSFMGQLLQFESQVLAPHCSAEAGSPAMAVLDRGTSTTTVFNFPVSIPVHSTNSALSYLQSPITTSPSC
MMP-13 inhibitor = blocks human MMP13 activity | inhibition, % at 4 µM | 0.07% of 65,000 active | AID 570 | MMP-13 fTHP FRET cleavage, Mca fluorescence;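 active = inhibition above the mean of compound-free control plate wells plus 3 SD, cut at about 14% in these data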;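 also: 0% = DMSO wells and 100% = wells with reference MMP-13 inhibitor after basal subtraction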
M1 ag = activates the M1 muscarinic receptor; 3% of 64,000 active; B-score at 10 µM; CHO-M1 cells, Fluo-4 calcium fluorescence, agonist mode; active compounds read high;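 active = fluorescence rise, raw or as B-score row- and column-corrected plate score, outside the 99.7% band of its plate's samples, either direction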
Cdc25B inh = inhibitors of human Cdc25B phosphatase; recombinant Cdc25B, OMFP fluorescence Ex485/Em525; P30305; AID 368; inhibition, %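 (compounds tested at 10 µM final in the well)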; 0.1% of 65,000 active; in the data active = inhibition above about 50%
M1 antag = antagonists of rat M1 muscarinic receptor. P08482. CHO-M1 cells, Fluo-4 calcium, ACh EC80 antagonist mode; active compounds read low. B-score at 10 µM. 3.4% of 64,000 active;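 active = calcium fluorescence response, raw or row-and-column corrected B-score, differing from the plate sample mean either way at a set confidence level, mostly lower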
Hsp90 inh = displaces geldanamycin probe from tumor Hsp90. P07900. NCI-N417 lysate Hsp90, Cy3B-geldanamycin FP displacement. inhibition, % at 30 µM. 0.35% of 64,000 active;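 active = inhibition above 50%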;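 also: 0% = tracer plus lysate wells and 100% = tracer alone without lysate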
M1 antag conf = confirmation of rat M1 muscarinic receptor antagonists; shares compounds with M1 antag; CHO-M1 cells, Fluo-4 calcium, ACh EC80 antagonism; active compounds read low; calcium response (max-min fluorescence) at 10 µM; 43% of 1,700 active; AID 677;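 active = calcium response below the same-plate mean of wells given acetylcholine alone at its 80%-effect dose, minus 3 SD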;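 also: raw fluorescence intensity difference in arbitrary instrument units and not normalized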
mGluR4 antag = selectivity test for M1 antagonists: human mGluR4 receptor. fluorescence response (max-min) at 10 µM. AID 678. 0.9% of 1,700 active. shares compounds with M1 antag. CHO-mGluR4 calcium flux, Fluo-4 fluorescence, glutamate EC80; active compounds read low;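 active = fluorescence response below the plate's average for near-maximal glutamate wells, less 3 SD of those wells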;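 also: raw unnormalized fluorescence span taken in the window right after glutamate addition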
The depositor's hits bear a star; i = inactive; · = no result shown.

SMILES	DUSP1 inh	MMP-13 inhibitor	M1 ag	Cdc25B inh	M1 antag	Hsp90 inh	M1 antag conf	mGluR4 antag
CN(C(=O)c1cccc(C#N)c1)c1nnc(C2CCCO2)s1 (configuration not stated)	14	1	-1.1	-4	-4.5*	-3	638	248
O=C(Oc1ccccc1)c1c(Cl)cccc1P(=O)(O)O	-12	7	-0.76	18	-0.73	-1	·	·
CC(C)(C#CCN1CCCC1)OCCC#N	-6	-4	-1.2	-6	-1.8	-3	·	·
COC(=O)/C=c1/s/c(=C(/C#N)C(=O)N2CCCCC2)n(-c2ccccc2)c1=O	4	2	0.047	24	0.07	-7	·	·
CN1CCN(CCC(=O)N2c3ccccc3Sc3ccc(Cl)cc32)CC1	-33	3	0.21	20	-11*	-3	268*	255
Cc1ccc2nc(NC3=NCN(Cc4ccco4)CN3)nc(C)c2c1	-6	-8	0.6	0	-2.9*	-2	392	227
COc1ccc(C2C=C(c3ccccc3)Nc3nnnn32)cc1 (configuration not stated)	9	-24	-0.87	-11	0.018	1	·	·
O=C(NCc1ccco1)C1c2ccccc2Oc2ccccc21	3	-10	-0.45	8	-5.4*	-8	556	210
Cc1sc2nc(CN3CCCC3)nc(N3CCN(S(=O)(=O)c4cccs4)CC3)c2c1C	7	4	-0.21	-14	-3.9*	·	410*	217
CCN(CC)C(C)C(=O)N1c2ccccc2Sc2ccccc21 (configuration not stated)	·	·	·	·	·	3	·	·
COc1ccc(C2CCCN2C(=O)Nc2cccc(C(C)=O)c2)cc1OC (configuration not stated)	-4	-7	-0.11	13	-2.5*	1	620	249
CC1(C)Cc2ccccc2-c2nnc(-c3ccccn3)n21	10	-1	-0.15	1	0.31	-1	·	·
O=C(Cc1coc2ccc3ccccc3c12)N1CCN(c2ncccn2)CC1	24	-4	-0.76	-3	-3.3*	-2	589	240
CCOc1ccccc1NC(=O)CN(c1ccc(OC)cc1)S(=O)(=O)c1c(C)noc1C	9	9	0.48	-7	-0.035	-1	·	·
Cc1nccn1CCc1n[nH]c(=S)n1Cc1ccccc1	-6	6	1	12	-9.5*	-1	314*	233
COc1ccc(C2(CNC(=O)CCC(=O)O)CCCC2)cc1	4	0	-0.58	-8	0.4	-3	·	·
CCC1CCCCN1CCCNC(=O)c1cn(CC(C)C)c(=O)c2cc(OC)c(OC)cc12 (configuration not stated)	·	-11	0	·	-1.2*	·	458*	250
CC(=O)c1ccc(OCC(O)CN(C)Cc2cccs2)cc1 (configuration not stated)	14	0	0.76	-17	-0.24	-3	·	·
Cc1ccc(-c2nnc(N3CCN(C(=O)CN4C(=O)c5ccccc5C4=O)CC3)c3ccccc23)cc1	18	3	1	1	-0.095	-2	·	·
CCOC(=O)Nc1ccc2c(c1)N(C(=O)N1CCN(C)CC1)c1ccccc1S2	2	1	0.041	8	-15*	-3	14*	268
Cc1ccc(NC(=O)NC(=O)CN2C(=O)NC3(CCCCCCC3)C2=O)c(C)c1	35	-1	-0.12	2	-2.2*	-2	588	164
CC1(C)CC(=O)c2c(nn(-c3ccccc3)c2N)C1	-20	0	0.34	-8	-2.4*	0	517	241
Cc1cc(NC(=O)CN2CCN(Cc3ccccc3)CC2)nc2c1c(=O)oc1ccccc12	14	7	-0.76	-10	-2.4*	-4	499	204
COc1ccc(-n2nc3c(c2NC(=O)c2c(F)cccc2Cl)CS(=O)C3)cc1 (configuration not stated)	-3	7	0.99	-12	-0.038	0	·	·
Nc1nc(Nc2ccccc2)nc2c1ncn2[C@@H]1O[C@H](CO)[C@H](O)C1O (some centres not stated)	·	·	·	·	·	0	·	·
SMILES	DUSP1 inh	MMP-13 inhibitor	M1 ag	Cdc25B inh	M1 antag	Hsp90 inh	M1 antag conf	mGluR4 antag
CCOc1ccc(CC2CC(=O)NC2=O)cc1 (configuration not stated)	-13	1	-0.4	2	0.31	-3	·	·
CCC(=O)Nc1ccc(Cl)c(NC(=O)C(C)C)c1	-19	1	-0.15	-20	-0.12	1	·	·
CCN(CC)CCCN1C(=O)C(O)=C(C(=O)c2cccs2)C1c1ccccn1 (configuration not stated)	10	2	-0.46	0	-0.79	-11	·	·
O=C(CSCc1cnn(-c2ccccc2)c1-n1cccc1)NCCN1CCOCC1	10	4	-0.079	-2	-2.7*	-2	520*	160
Cc1ccc2nc3c(cc(C(=O)NCc4cccnc4)c(=N)n3C(C)C)c(=O)n2c1	-2	-424	0.71	-21	-0.014	-6	·	·
CCc1ccc2nc(NC3=NCN(CCCN4CCOCC4)CN3)nc(C)c2c1	-9	-5	-0.98	-1	-3.7*	-3	344*	182
COc1ccccc1-c1c(C)nn2c(NCCN3CCCC3)cc(C)nc12	-6	1	0.062	-11	-1.9*	-5	460	215
O=C(C1CCC1)N1CCc2cc(S(=O)(=O)NC3CCCC3)ccc21	-4	0	-0.95	-8	-15*	-2	580	209
CCC(NC(=O)Cn1cnc2c(=O)n(C)c(=O)n(C)c21)c1ccccc1 (configuration not stated)	6	-3	-1.5	-6	-0.024	0	·	·
N.N.N.N.N.N.N.N.N.N.N.N.N.N.O.O.[Cl-].[Cl-].[Cl-].[Cl-].[Cl-].[Cl-].[Ru+4].[Ru+5].[Ru+5]	·	·	·	·	·	30	·	·
CCC(Oc1ccccc1)C(=O)Nc1ccccn1 (configuration not stated)	13	3	0.58	16	0.47	-12	·	·
CC(C)(C)c1ccccc1OCC(=O)NCCC(=O)O	-9	4	-0.73	6	-2.8*	6	673	237
Clc1ccc(OCCn2ccnc2)c(Cl)c1	-2	1	-1.7	-4	-3*	0	408*	211
Cc1oc(-c2cccc(Cl)c2)nc1CN1CCCC(C(=O)NC(C)c2ccc3c(c2)OCCO3)C1 (configuration not stated)	12	-4	1.3	-22	-0.94*	-2	509	244
O=C(CCC1CCCC1)N1CCN(C(=O)c2cccnc2)CC1	-13	0	-0.36	-10	0.064	2	·	·
